Measured values published in PubChem BioAssay (NCI).
This is part of a sample that, as a whole, favours compounds with a hit. Of some 83,000 tested, about 20% had one in any assay.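 Compound tested at a single concentration for 48 hours in 96-well plates; a percent growth value below 10 was scored as active.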 Activity calls are given as the source filed them.

Columns and labels:
Assay in all cases: NCI-60 one-dose screen, 48 h (100 = growth as untreated, 0 = no growth, -100 = all killed)
Conditions in all cases: 10 µM unless noted
NCI-H23 lung = test system: NCI-H23 lung
NCI-H226 lung = test system: NCI-H226 lung
NCI-H322M lung = test system: NCI-H322M lung
HOP-62 NSCLC = test system: HOP-62 NSCLC
NCI-H460 lung = test system: NCI-H460 lung
HOP-92 NSCLC = test system: HOP-92 NSCLC
NCI-H522 lung = test system: NCI-H522 lung
A549/ATCC NSCLC = test system: A549/ATCC NSCLC
786-0 renal = test system: 786-0 renal
COLO 205 colon = test system: COLO 205 colon

Measured: growth

CCN1C(=O)N(CC)C2C1NN=c1s/c(=C3\C(=O)N(C)c4ccccc43)c(=O)n12 (stereo not given)
active: NCI-H460 lung 6.21% | COLO 205 colon 8.01%
inactive: NCI-H23 lung 37% | NCI-H226 lung 96.7% | NCI-H322M lung 48.4% | HOP-62 NSCLC 29.8% | HOP-92 NSCLC 56.8% | NCI-H522 lung 21.7% | A549/ATCC NSCLC 35.1% | 786-0 renal 36.9%

COc1cc(/C=C/c2cc(/C=C/c3ccc(O)c(OC)c3)n(C(=O)Nc3ccc(C)cc3C)n2)ccc1O
active: NCI-H23 lung -26.1% | NCI-H226 lung -3.7% | NCI-H322M lung 8.13% | HOP-62 NSCLC -35.7% | NCI-H460 lung 1.87% | HOP-92 NSCLC -27% | NCI-H522 lung 6.31% | A549/ATCC NSCLC -3.98% | 786-0 renal -59.1% | COLO 205 colon -65.6%

CCCn1cnc2c(c1=N)C(c1ccc(Cl)cc1)c1sc3c(F)cccc3c1O2 (stereo not given)
active: COLO 205 colon -67.9%
inactive: NCI-H23 lung 81.8% | NCI-H226 lung 85.5% | NCI-H322M lung 75.6% | HOP-62 NSCLC 96.9% | NCI-H460 lung 66.2% | HOP-92 NSCLC 79.3% | NCI-H522 lung 69.7% | A549/ATCC NSCLC 76% | 786-0 renal 69.3%

COc1c(O[C@@H]2OC(CO)[C@H](O)[C@H](O)C2O)cc2oc3cc(O)c(CC=C(C)C)c(O)c3c(=O)c2c1CC=C(C)C (stereo not given in full)
inactive: NCI-H23 lung 93.5% | NCI-H226 lung 86.6% | NCI-H322M lung 103% | HOP-62 NSCLC 79% | NCI-H460 lung 101% | HOP-92 NSCLC 81.1% | NCI-H522 lung 64.6% | A549/ATCC NSCLC 97.4% | 786-0 renal 106% | COLO 205 colon 96.3%

COc1ccc(-c2cc(-c3ccc(Nc4nc(Nc5ccc(Cl)cc5)nc(Nc5ccc(Cl)cc5)n4)cc3)no2)cc1
inactive: NCI-H23 lung 66.5% | NCI-H226 lung 110% | NCI-H322M lung 79.5% | HOP-62 NSCLC 100% | NCI-H460 lung 74.8% | NCI-H522 lung 84.5% | A549/ATCC NSCLC 62.5% | 786-0 renal 80.6% | COLO 205 colon 79.5%
active: HOP-92 NSCLC -28.6%

CC(=O)O[C@H]1C[C@@]2(C)[C@@H](C[C@@H](O)[C@H]3[C@@]4(C)CC[C@H](N5CCCC5)[C@@H](C)[C@@H]4CC[C@@]32C)/C1=C(\CCC=C(C)C)C(=O)O
inactive: NCI-H23 lung 95.7% | NCI-H226 lung 94.6% | NCI-H322M lung 101% | HOP-62 NSCLC 100% | NCI-H460 lung 101% | HOP-92 NSCLC 83.7% | NCI-H522 lung 91.2% | A549/ATCC NSCLC 102% | 786-0 renal 105% | COLO 205 colon 108%

O=C1NCCN1/N=C/c1c(Cl)n(Cc2ccc(Cl)cc2)c2ccccc12
inactive: NCI-H23 lung 98.2% | NCI-H226 lung 64.8% | NCI-H322M lung 110% | HOP-62 NSCLC 136% | NCI-H460 lung 41.4% | HOP-92 NSCLC 62.8% | NCI-H522 lung 93.9% | A549/ATCC NSCLC 70% | 786-0 renal 96.5% | COLO 205 colon 75.2%

COc1cccc(C2C3=C(COC3=O)N(CCO)c3cc4c(cc32)OCCO4)c1 (stereo not given)
inactive: NCI-H23 lung 12.5% | NCI-H226 lung 38.3% | NCI-H322M lung 39% | HOP-62 NSCLC 23.4% | HOP-92 NSCLC 27.6% | A549/ATCC NSCLC 24.6% | 786-0 renal 19.3%
active: NCI-H460 lung 5.46% | NCI-H522 lung -14.6% | COLO 205 colon -68%

CCN(CC)CCCNc1cc(OC)cc2cccnc12
inactive: NCI-H23 lung 99.3% | NCI-H226 lung 92.7% | NCI-H322M lung 107% | HOP-62 NSCLC 102% | NCI-H460 lung 105% | HOP-92 NSCLC 124% | NCI-H522 lung 94.7% | A549/ATCC NSCLC 108% | 786-0 renal 102% | COLO 205 colon 83.9%

c1ccc(-c2cn3nc(-c4c[nH]c5ccccc45)sc3n2)cc1
inactive: NCI-H23 lung 87.6% | NCI-H226 lung 77.3% | NCI-H322M lung 71.4% | HOP-62 NSCLC 73.6% | NCI-H460 lung 89.2% | HOP-92 NSCLC 75.5% | NCI-H522 lung 61.2% | A549/ATCC NSCLC 82.6% | 786-0 renal 102% | COLO 205 colon 87.1%

C#CCOC(=O)C(N)CSSCC(N)C(=O)O (stereo not given)
inactive: NCI-H23 lung 103% | NCI-H226 lung 112% | NCI-H322M lung 91.2% | HOP-62 NSCLC 94.9% | NCI-H460 lung 90.4% | HOP-92 NSCLC 97.5% | NCI-H522 lung 86.1% | A549/ATCC NSCLC 98.2% | 786-0 renal 100% | COLO 205 colon 104%

COc1ccc(NC(=O)c2ccc(NC3=C(c4ccc(Cl)cc4)C(=O)NC3=O)cc2)cc1
inactive: NCI-H23 lung 85.3% | NCI-H226 lung 84.4% | NCI-H322M lung 85.2% | HOP-62 NSCLC 80.8% | NCI-H460 lung 90.6% | HOP-92 NSCLC 102% | NCI-H522 lung 45.2% | A549/ATCC NSCLC 71.2% | 786-0 renal 89.1% | COLO 205 colon 86.3%

CN1CCN(Cc2ccc(NC(=O)c3cc(C#Cc4cnc(N)c5ncccc45)n(C)n3)cc2C(F)(F)F)CC1
inactive: NCI-H23 lung 97.8% | NCI-H226 lung 115% | NCI-H322M lung 127% | HOP-62 NSCLC 100% | HOP-92 NSCLC 103% | NCI-H522 lung 99.7% | A549/ATCC NSCLC 47.5% | COLO 205 colon 115%
active: NCI-H460 lung 9.09% | 786-0 renal 9.92%
